# Results: the supplement of paper PMC6555819
# Key:
# Assay in all cases: PBM binding z-score (relative to random genomic background probes); higher = stronger binding; sequences stand for … in GC…GCGATTGACAGCGTAGAATGAAGG
# [1] = test system: FXR:RXRa (NR concentration 270 nM, RXRa partner concentration 90 nM)
# In short: (§1)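 Antibodies against each partner of ligand-free nuclear receptor dimers (one per run) detected binding on custom Agilent 4×180K protein-binding microarrays after 1 h incubation. The double-stranded probes had 34-nt variable regions carrying direct-repeat seeds, single-nucleotide variants, half-site ablations and random human genomic background sequences. Binding z-scores, from regression-normalized fluorescence, use the random background probes as reference.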
# [2] = test system: LXRa:RXRa (NR concentration 270 nM, RXRa partner concentration 90 nM)
# In short: as §1
# [3] = test system: LXRa homodimer (NR concentration 270 nM)
# In short: as §1
# [4] = test system: LXRb:RXRa (NR concentration 270 nM, RXRa partner concentration 90 nM)
# In short: as §1
# [5] = test system: LXRb homodimer (NR concentration 270 nM)
# In short: as §1
# [6] = test system: PPARa:RXRa (NR concentration 270 nM, RXRa partner concentration 90 nM)
# In short: as §1
# [7] = test system: PPARg:RXRa (NR concentration 180 nM, RXRa partner concentration 90 nM)
# In short: as §1
# [8] = test system: PPARg:RXRa 270nM:90nM, anti-RXR (NR concentration 270 nM, RXRa partner concentration 90 nM)
# In short: as §1
# [9] = test system: PPARg:RXRa 30nM:10nM, anti-RXR (NR concentration 30 nM, RXRa partner concentration 10 nM)
# In short: as §1
# [10] = test system: PPARg:RXRa 90nM:30nM, anti-RXR (NR concentration 90 nM, RXRa partner concentration 30 nM)
# In short: as §1
# [11] = test system: PPARg:RXRa DBDmut IVT, anti-RXR (DBD mutation: RXRa K156A/R161A, NR concentration 270 nM, RXRa partner concentration 90 nM)
# In short: as §1
# [12] = test system: PPARg:RXRa IVT, anti-PPARg (NR concentration 270 nM, RXRa partner concentration 90 nM)
# In short: as §1
# [13] = test system: PPARg DBDmut:RXRa IVT, anti-PPARg (DBD mutation: PPARg1 K132A/R137A, NR concentration 270 nM, RXRa partner concentration 90 nM)
# In short: as §1
# [14] = test system: PPARg DBDmut IVT, anti-PPARg (DBD mutation: PPARg1 K132A/R137A, NR concentration 270 nM)
# In short: as §1
# [15] = test system: PPARg homodimer (NR concentration 180 nM)
# In short: as §1
# [16] = test system: PXR:RXRa (NR concentration 270 nM, RXRa partner concentration 90 nM)
# In short: as §1
# [17] = test system: PXR homodimer (NR concentration 270 nM)
# In short: as §1
# [18] = test system: RARa:RXR (NR concentration 270 nM, RXRa partner concentration 90 nM)
# In short: as §1
# [19] = test system: RARa homodimer (NR concentration 270 nM)
# In short: as §1
# [20] = test system: RARb:RXRa (NR concentration 270 nM, RXRa partner concentration 90 nM)
# In short: as §1
Sequence,PBM binding z-score [1],PBM binding z-score [2],PBM binding z-score [3],PBM binding z-score [4],PBM binding z-score [5],PBM binding z-score [6],PBM binding z-score [7],PBM binding z-score [8],PBM binding z-score [9],PBM binding z-score [10],PBM binding z-score [11],PBM binding z-score [12],PBM binding z-score [13],PBM binding z-score [14],PBM binding z-score [15],PBM binding z-score [16],PBM binding z-score [17],PBM binding z-score [18],PBM binding z-score [19],PBM binding z-score [20]
TCATATAGGTAAACAGGCGAAAGTCCGTAAGTTA,0.58,0.715,0.0889,0.816,-0.0877,1.56,1.45,2.91,3.94,3.3,4.24,2.83,0.751,0.916,1.19,0.767,0.508,1.04,0.681,0.356
CGTCCAAGGTCAGAGAGGTGAGTGAATGCCGAGT,4.98,3.29,0.18,2.43,0.0466,4.06,2.73,2.95,0.53,1.78,2.79,3.19,-0.199,-0.145,3.3,3.15,1.96,3.43,0.424,4.78
TAGGCTAGGTCATGCGGGCCAGTATAGTGTCGGC,3.97,2.69,0.422,1.26,0.000142,3.1,2.29,2.28,0.305,1.33,2.31,2.92,0.345,0.348,1.24,1.21,-0.485,2.05,0.442,3.84
CCGACTGGGGAATAAGGTTACCATAAGCCAGCCC,0.215,1.7,-0.22,0.69,-0.763,1.35,1.09,1.47,0.215,1.03,1.7,1.42,-0.845,-0.915,0.47,0.362,0.0229,1.11,-0.12,0.793
GATACAGGGTCAGGGCCAGAGTACGCGTATTGAT,4.33,2.61,-0.233,2.53,-0.183,4.46,3.86,3.63,0.972,2.36,1.35,2.69,-0.0398,-0.619,1.64,2.28,0.125,3.24,0.471,3.82
GCTTACGGCTCAAAGGTTATAGCATGAATAGAAT,0.876,1.45,0.0597,1.7,-0.639,2.62,2.18,3.88,1.46,3.1,-0.386,0.149,-0.0168,0.142,0.0753,1.47,-0.195,2.06,0.137,1.21
TCTTGTAGATAAAAGGTTAAGAAAGCCGAAGCCT,1.26,1.93,-0.0435,1.85,0.124,3.26,3.62,5.64,4.77,5.98,2.1,1.64,0.235,0.63,1.07,1.4,0.0184,1.84,0.655,1.91
CCTGCTCGGTCATGGTCAGCTAATCTACAGTATG,0.209,0.33,0.0504,-0.0325,-0.00908,0.0849,0.0527,-0.261,-0.454,-0.32,0.829,0.464,-0.762,-0.953,-0.491,-0.351,-0.822,-0.293,-0.596,2.46
GCATATGGGTAATACAAGGTGAAAGTCCGATTGT,0.428,1.27,0.16,0.226,-0.552,1.46,0.928,1.03,0.412,0.777,3.34,2.47,0.702,0.516,0.3,0.344,0.0703,1.08,0.617,0.416
